This is part of a sample that, as a whole, favours compounds with a hit. Of some 83,000 tested, about 20% had one in any assay.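 Values shown are percent growth following 48 h exposure of cells in 96-well plates to a single concentration of compound; below 10 was considered active.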 Values without a mark were called inactive. Active and inactive are the calls of the source.

Test systems include DU-145 prostate; K-562 leukemia; MALME-3M melanoma; MDA-MB-231 breast; RXF 393 renal; SF-268 CNS; SF-295 CNS; SF-539 CNS; UACC-257 melanoma.
What all share (experiment): NCI-60 one-dose screen, 48 h (100 = growth as untreated, 0 = no growth, -100 = all killed)
Common to all, as to details: 10 µM unless noted

On to `Clc1cccc(/C=N/Nc2nc(N/N=C/c3cccc(Cl)c3Cl)nc(N3CCCCC3)n2)c1Cl`, for which the growth in the assay on DU-145 prostate was 73.4%; in the assay with K-562 leukemia, 78.1%; in the assay on MALME-3M melanoma, 92.5%; with MDA-MB-231 breast, 84.2%; in the assay on RXF 393 renal it was 112%; in the assay with SF-268 CNS, 86.4%. Besides, the growth with SF-295 CNS was 92.7%; in the assay with SF-539 CNS, 84.3%; with UACC-257 melanoma, 100%.
For `O=C1Nc2ccccc2/C1=C/c1ccc(CO)n1-c1ccc(Cl)cc1`, the growth was 81.4% with DU-145 prostate; 19.3% in the assay with K-562 leukemia; 27.6% in the assay with MALME-3M melanoma; 58.1% in the assay with MDA-MB-231 breast; 57.1% in the assay with RXF 393 renal; 74.2% in the assay with SF-268 CNS. Further, the values for the growth in the assay on SF-295 CNS, with SF-539 CNS and in the assay with UACC-257 melanoma were 33.8%, 44.5% and 83.4%, respectively.
For the compound `NS(=O)(=O)c1ccc(-n2cc(CN3CCCCC3)nn2)cc1`, the growth with DU-145 prostate is 108%; with K-562 leukemia, 94.9%; with MALME-3M melanoma it was 105%; in the assay with MDA-MB-231 breast it was 105%; in the assay on RXF 393 renal, 106%; with SF-268 CNS it was 102%. Further, the values for the growth with SF-295 CNS, in the assay with SF-539 CNS and with UACC-257 melanoma were 102%, 102% and 101%, respectively.
Consider `C[C@H](CCC(=O)NCc1ccc(C(=O)Nc2ccccc2N)cc1)[C@H]1CC[C@H]2[C@@H]3[C@@H](O)C[C@@H]4C[C@H](O)CC[C@]4(C)[C@H]3CC[C@]12C`, for which the growth was 84.1% in the assay on DU-145 prostate; 30.6% in the assay with K-562 leukemia; 45% with MALME-3M melanoma; 49.2% with MDA-MB-231 breast; 55.3% in the assay with RXF 393 renal; 52.6% with SF-268 CNS. Moreover, the growth in the assay with SF-295 CNS was 69.1%; in the assay with SF-539 CNS, 55.6%; with UACC-257 melanoma, 63.7%.
As for `CNC(=O)c1cc(-c2ccc(NS(=O)(=O)c3ccc(C)cc3)cc2)nc2cccnc12`, the growth was 113% in the assay with DU-145 prostate; 101% in the assay with K-562 leukemia; 101% in the assay on MALME-3M melanoma; 95% in the assay with MDA-MB-231 breast; 133% in the assay with RXF 393 renal; 107% in the assay on SF-268 CNS. For the same compound, the figures for the growth in the assay with SF-295 CNS, in the assay on SF-539 CNS and in the assay with UACC-257 melanoma were 108%, 102% and 105%, respectively.
For `O=C(CSc1nnc(-c2ccc(Cl)cc2)n1-c1ccccc1)Nc1ccc(Br)cc1`, the growth was 41.2% with DU-145 prostate; 40.5% with K-562 leukemia; -3.16% (active) in the assay on MALME-3M melanoma; -29.8% (active) in the assay on MDA-MB-231 breast; -31.6% (active) in the assay on RXF 393 renal; 42.2% in the assay with SF-268 CNS. For the same compound, the growth with SF-295 CNS is -34.3% (active); in the assay on SF-539 CNS it was -66.7% (active); in the assay with UACC-257 melanoma, 50.3%.
Consider `O=C(Nc1cccc(C(F)(F)F)c1)c1cc(-c2ccc(F)cc2F)ccc1O`, for which the growth was 18.9% with DU-145 prostate; 11.1% in the assay with K-562 leukemia; -10.2% (active) in the assay with MALME-3M melanoma; 3.11% (active) in the assay on MDA-MB-231 breast; -25.9% (active) in the assay with RXF 393 renal; 16.5% with SF-268 CNS. For the same compound, the growth with SF-295 CNS is -23.1% (active); with SF-539 CNS, 10.4%; in the assay on UACC-257 melanoma it was -8.74% (active).
Take `CNC(=O)c1c(NC(=O)c2cccc(C(F)(F)F)c2F)sc2c1CCC(=O)C2`: the growth in the assay on DU-145 prostate is 30.6%; in the assay with K-562 leukemia it was 13.2%; with MALME-3M melanoma, 6.12% (active); in the assay on MDA-MB-231 breast, -28.8% (active); with RXF 393 renal, -11.4% (active); in the assay on SF-268 CNS, 16.7%. Further, the growth is -6.97% (active) with SF-295 CNS, -56% (active) in the assay with SF-539 CNS and -1.77% (active) in the assay with UACC-257 melanoma.
`O=C1[C@H]2Cc3c([nH]c4ccccc34)[C@@H](c3ccc(Cl)cc3)N2C(=O)CN1C1CCN(Cc2ccccc2)CC1`: the growth is 55.2% with DU-145 prostate; 9.91% (active) in the assay on K-562 leukemia; 72.9% in the assay on MALME-3M melanoma; 55.2% with MDA-MB-231 breast; 41% in the assay on RXF 393 renal; 50% in the assay on SF-268 CNS. Moreover, the growth in the assay with SF-295 CNS is 64.9%; with SF-539 CNS, 63.7%; with UACC-257 melanoma, 68%.
For the compound `O=S(=O)(NCCCNc1nccc(-c2[nH]c(-c3ccccc3)nc2-c2ccc(Cl)c(O)c2)n1)c1cccc2ccccc12`, the growth in the assay with DU-145 prostate is 27.6%; in the assay on K-562 leukemia it was 17%; in the assay with MALME-3M melanoma it was 6.39% (active); in the assay with MDA-MB-231 breast it was 45.9%; in the assay on RXF 393 renal, -9.57% (active); in the assay on SF-268 CNS it was 46.8%. In addition, the growth was 12.9% in the assay on SF-295 CNS, 44.8% with SF-539 CNS and 27% with UACC-257 melanoma.
Take `O=C(Nc1ccc(F)c(F)c1)c1cc(-c2ccc(F)cc2F)ccc1O`: the growth was 18.5% in the assay with DU-145 prostate; 12.2% in the assay with K-562 leukemia; -13.9% (active) in the assay with MALME-3M melanoma; 4.13% (active) in the assay on MDA-MB-231 breast; -28.1% (active) in the assay with RXF 393 renal; 16.3% in the assay on SF-268 CNS. The growth in the assay on SF-295 CNS is -23.4% (active); in the assay on SF-539 CNS, 12.5%; with UACC-257 melanoma, -9.01% (active).
On to `Cc1ccc(-c2cc3nc(C(Cl)Cl)nc(-c4ccco4)n3n2)cc1`, for which the growth is -24.3% (active) with DU-145 prostate; 55.5% with K-562 leukemia; 93.3% in the assay with MALME-3M melanoma; -21.7% (active) in the assay with MDA-MB-231 breast; -46.1% (active) with RXF 393 renal; 20.5% in the assay on SF-268 CNS. Also, the growth was -4.81% (active) in the assay on SF-295 CNS, -32.6% (active) in the assay on SF-539 CNS and 57% in the assay on UACC-257 melanoma.
Take `Cc1ccc(-n2cc(/C=N/NC(=O)c3ccncc3)c(-c3ccc(S(C)(=O)=O)cc3)n2)cc1`: the growth was 97.3% in the assay on DU-145 prostate; 32.3% in the assay on K-562 leukemia; 68.7% in the assay on MALME-3M melanoma; 79.5% with MDA-MB-231 breast; 103% with RXF 393 renal; 100% in the assay with SF-268 CNS. Besides, the results for the growth in the assay with SF-295 CNS, in the assay with SF-539 CNS and in the assay on UACC-257 melanoma were 102%, 91.8% and 96.5%, respectively.
For `NS(=O)(=O)c1ccc(Nc2nc(N/N=C/c3c[nH]c4ccccc34)nc(Nc3ccccc3)n2)cc1`, the growth in the assay on DU-145 prostate was 43.4%; with K-562 leukemia it was 23%; in the assay with MALME-3M melanoma it was 46.1%; in the assay with MDA-MB-231 breast, 48.8%; with RXF 393 renal, -25.2% (active); in the assay with SF-268 CNS it was 59.2%. Besides, the growth is 31.5% with SF-295 CNS, 47.6% in the assay on SF-539 CNS and 63.1% in the assay with UACC-257 melanoma.

For the origin of these results see PubChem BioAssay (NCI).
